High-throughput results as filed in PubChem.
Most compounds without a hit are left out; they make up all but 11% or so of the library.
HTT ATP protect = cytoprotection in Huntington HTT-Q103 PC12 cell model; PC12 HTT-Q103 induced, cytoprotection, ATP luminescence, 40 h; Potency, µM (doses to about 56.4 µM), inactives show cytoprotection (ATP increase), usual class: activators; 230,000 tested, 0.14% active; AID 1471; further: potency means the concentration at half of the fitted maximal effect; % of control where 0% means no effect; nearly all actives have a fitted effect of over 45% in size
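Quantitative HTS on tebufenozide-induced (100 nM) PC12 cells expressing HTTQ103 exon 1–GFP; compounds tested as a concentration series; survival measured via cellular ATP.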
ALDH1A1 block = inhibitors of human aldehyde dehydrogenase 1A1; P00352; Purified ALDH1A1, NADH fluorescence, propionaldehyde substrate; Potency, µM (doses to about 75.3 µM), without a hit: at the top dose activity, negative = inhibition, hits mostly inhibitors; 220,000 tested, 7.3% active; active means well fitted inhibition curve with a large enough effect, not every such curve was filed as active; inconclusive means small, poorly fitted or top-dose-only effect, or another doubt; inactive means no such curve, though single readings can be large or run the other way;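 further: potency means the concentration at half of the fitted maximal effect; plate controls were no enzyme wells and a reference inhibitor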
HttQ103 aggreg = inhibitors of mutant huntingtin aggregate formation in PC12 cells. Potency, µM (top dose mostly 46.1 µM), inactives show top-dose activity change, negative = inhibition, usual class: inhibitors. PC12 HttQ103-GFP aggregates, Acumen cytometry, 40 h. 220,000 tested, 1.1% active; further: potency means the concentration at half of the fitted maximal effect; on the % scale 0 is the no-effect control and ±100 the full control effect; nearly all actives have a fitted effect of over 60% in size
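Read-out: GFP aggregate count by laser scanning cytometer (488 nm excitation, 500-530 nm emission, 1–25 µm objects >6 SD above background). Cells: PC12, inducible HTTex1-Q103-GFP, 100 nM tebufenozide; compounds titrated.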
RGS12 GoLoco inh = inhibitors of human Gai1-RGS12 GoLoco interaction (red fluorophore) | Gai1:RGS12 GoLoco peptide FP, rhodamine, 10 min | 230,000 tested, 0.44% active | Potency, µM (doses to about 61.6 µM), for the others: at the highest dose activity, negative = inhibition, usual class: inhibitors | AID 880 | P63096; active means well fitted inhibition curve with a large enough effect, not every such curve was filed as active; inactive means no such curve, though single readings can be large or run the other way; further: potency means the concentration at half of the fitted maximal effect; on the % scale 0 is the no-effect control and ±100 the full control effect; nearly all actives have a fitted effect of over 30% in size
Target sequence (P63096 whole entry, looked up): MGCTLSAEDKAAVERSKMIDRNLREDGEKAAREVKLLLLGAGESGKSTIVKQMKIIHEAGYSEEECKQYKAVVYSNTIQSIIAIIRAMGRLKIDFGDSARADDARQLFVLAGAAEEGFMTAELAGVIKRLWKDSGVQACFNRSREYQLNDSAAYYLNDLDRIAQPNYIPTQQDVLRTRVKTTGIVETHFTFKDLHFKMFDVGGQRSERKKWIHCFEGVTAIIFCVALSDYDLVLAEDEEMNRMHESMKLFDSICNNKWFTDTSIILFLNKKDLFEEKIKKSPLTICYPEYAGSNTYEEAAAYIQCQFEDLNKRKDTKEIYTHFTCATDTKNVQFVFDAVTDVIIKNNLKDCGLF
HPGD block = inhibitors of human 15-hydroxyprostaglandin dehydrogenase (HPGD); Potency, µM, without a hit: top-dose activity change, negative = inhibition, actives largely listed as inhibitors; P15428; 150,000 tested, 4.3% active; purified HPGD, NADH fluorescence kinetic, PGE2 substrate; active means well fitted inhibition curve with a large enough effect, not every such curve was filed as active; inconclusive means small, poorly fitted or top-dose-only effect, or another doubt; inactive means no such curve, though single readings can be large or run the other way; further: potency means the concentration at half of the fitted maximal effect; on the % scale 0 is the no-effect control and ±100 the full control effect
Target sequence (P15428 whole entry, looked up): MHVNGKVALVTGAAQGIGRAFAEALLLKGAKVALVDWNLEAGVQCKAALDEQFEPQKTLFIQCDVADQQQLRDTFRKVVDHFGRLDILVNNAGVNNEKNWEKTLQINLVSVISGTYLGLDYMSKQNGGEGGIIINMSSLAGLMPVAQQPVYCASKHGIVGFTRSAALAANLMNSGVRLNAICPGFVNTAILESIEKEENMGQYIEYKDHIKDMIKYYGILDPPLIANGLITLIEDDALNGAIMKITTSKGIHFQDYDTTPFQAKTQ
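20 nM HPGD preincubated 15 min at room temperature with compound in 50 mM Tris-HCl pH 8, 0.01% Tween 20. Started with 1 mM NAD+ and 30 uM prostaglandin E2; NADH fluorescence (360/450 nm) read 5 times over 30-s intervals, last minus first.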
PNC inhibitor = perinucleolar compartment assembly inhibition. PC3M PTB-GFP, PNC prevalence imaging, 16 h; active compounds read low. activity change (PNC), negative = inhibition, % at 10 µM. 140,000 tested, 3.1% active;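 active means readout at or below -70, meaning at least 70% loss of cells showing the perinucleolar compartment, a nuclear body marking cancer cells; inconclusive means readout between -30 and a set limit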;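 further: plate controls were DMSO wells for no effect and camptothecin positive control wells for full effect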
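Read-out is percentage of cells bearing a perinucleolar compartment, from automated 20x imaging of fixed, Hoechst-stained PC3M PTB-GFP cells. Cells were seeded 4 h, then exposed 16 h to compound (23 nl of library stock) in duplicate plates.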
* = called active by the depositor; i = inactive; ? = inconclusive; / = not tested or not shown; [ ] = remark or other dose. Unless noted, the call rests on the fitted dose curve; in most records, active means well fitted curve in the direction sought with a large enough effect; inconclusive means small, poorly fitted or top-dose-only effect, or another doubt; inactive means no such curve, though single readings can be large; an effect the other way counts as inactive or inconclusive.

SMILES	HTT ATP protect	ALDH1A1 block	HttQ103 aggreg	RGS12 GoLoco inh	HPGD block	PNC inhibitor
CCn1c(SCC(=O)Nc2ccc(C(C)=O)cc2)nc2nc3c(cc2c1=O)CCCC3	31.9%[10 µM]	0.891µM*	12.7%	5.9%	-14.5%	-5.3
CN(C1CCS(=O)(=O)C1)S(=O)C12CC3CC(CC(C3)C1)C2 (stereo not drawn)	-16.1%[10 µM]	?	15.3%	-42.1%	-9.9%	-100.0*
COc1cc(NC2c3ccccc3C(=O)N2Cc2ccc3c(c2)OCO3)cc(OC)c1OC (stereo not drawn)	-7.1%	-7.7%	4.5%	-2.0%	-15.2%	-21.5
CCc1ccc(/C=C\C(=O)N2CCc3ccccc3C2)cc1	-80.8%	0.9%	?	5.8%	11.2µM*	74.3
CS(=O)(=O)c1ccc(N)cc1	-8.4%[10 µM]	-0.7%	1.2%	6.1%	3.1%	-88.3*
CCOC(=O)C1=NN(c2ccccc2C)C2=NC(C)=C(C(=O)OC)C(c3cccc(OC)c3)N12 (stereo not drawn)	/	-3.8%	-0.2%	3.7%	-11.9%	?
COc1ccc(C/C(N)=N/OC(=O)Cc2ccc(OC)c(OC)c2)cc1	-11.7%	-5.5%	-13.9%	-2.0%	-5.9%	-3.7
Cc1cc(C(C#N)c2ccccc2)n2ncnc2n1 (stereo not drawn)	15.6%[10 µM]	?	17.5%	7.6%	-7.1%	-21.4
COC(=O)C1CC(=O)N(c2ccc(C)cc2)C1 (stereo not drawn)	10.1%[10 µM]	5.1%	24.7%[9.22 µM]	20.9%	/	/
COC(=O)c1c(O)cc(=O)n2c1CCCCC2	-22.2%	1.78µM*	-1.4%	-3.1%	/	/
CCOC(=O)Cc1nnc2c(Nc3ccccc3F)nc3nonc3n12	-0.8%[10 µM]	4.2%	15.8µM*	7.3%	-1.5%	?
CN(C)CCNc1nc2c(c(=O)[nH]c(=O)n2C)n1CC(O)COc1ccc(Cl)cc1Cl (stereo not drawn)	-9.1%[0.074 µM]	?	12.7%	2.1%	22.4µM*	-19.0
O=C(O/N=C\c1ccc(N2CCCCC2)c([N+](=O)[O-])c1)c1ccc(Cl)cc1Cl	19.4%	?	-27.7%	8.0%	-6.4%	52.3
CCc1n[n+](CC(=O)c2ccccc2)c(N)s1	-55.8%[10 µM]	?	1.4%	-3.9%	/	/
O=C(Oc1ccccc1)n1c(=O)oc2ccc(Cl)cc21	/	1.4%	/	/	-4.8%	/
CCn1c(SCC(=O)NCC(=O)Nc2ccc(F)cc2)nnc1-c1cccs1	-27.5%	5.5%	-11.0%	1.2%	-8.3%	-86.2*
O=C1CC(N2CCC(c3nc4ccccc4o3)CC2)C(=O)N1c1cc(Cl)cc(Cl)c1 (stereo not drawn)	-24.8%	3.98µM*	5.2%[9.22 µM]	57.9%	-17.0%	-9.8
O=C(COC(=O)c1ccc2c(c1Cl)C(=O)c1ccccc1C2=O)NC1CCCCC1	14.4%[0.074 µM]	-7.7%	-8.0%	-3.4%	6.31µM*	18.7
NC(=O)C1CCN(CCC(=O)Nc2ccc(Br)cc2)CC1	0.112µM*	i	/	17.0%	-20.2%	-21.7
COc1ccc(NC(=S)NC(NC(=O)c2cccc(C)c2)C(Cl)(Cl)Cl)c([N+](=O)[O-])c1 (stereo not drawn)	-13.2%[1.9 µM]	?	3.7%	9.9%	-22.5%	24.8
NC(=O)C1=C[C@H](c2ccc(Br)cc2)C[C@H](OCc2ccc(CO)cc2)O1	-9.7%[10 µM]	?	-4.2%[9.22 µM]	1.0%	/	/
CN(Cc1ccccc1)C(=O)C1CCC(CNS(=O)(=O)c2cccc3cccnc23)CC1 (stereo not drawn)	25.4%[10 µM]	/	13.2%[9.22 µM]	1.2%	/	/
COc1ccc(CN(Cc2ccc(C(=O)O)cc2)C(=S)Nc2ccc(C)cc2)cc1OC	3.1%	-5.2%	17.4%	-7.9%	/	/
O=C(Nc1cc(Cl)ccc1O)c1cc2n(n1)C(C(F)(F)F)CC(c1ccc3c(c1)OCO3)N2 (stereo not drawn)	-23.5%[10 µM]	-8.3%	9.8%	3.2%	-8.7%	-84.2*
N#CCSc1nc2cc(C(=O)N3CCCC3)ccc2c(=O)n1Cc1ccccc1	-22.4%	2.82µM*	8.1%	6.4%	-12.6%	-5.5
SMILES	HTT ATP protect	ALDH1A1 block	HttQ103 aggreg	RGS12 GoLoco inh	HPGD block	PNC inhibitor
CCC#CCOCC(=S)Nc1ccccc1	11.1%	6.2%	/	8.8%	-14.6%	/
Cc1nn(CC(C)C)c(=S)[nH]c1=O	16.0%	-10.8%	17.8%	4.7%	-10.2%	-83.4*
COc1ccc(NS(=O)(=O)c2ccc(S(=O)(=O)N3CCOCC3)cc2)cc1	-30.1%	1.41µM*	-11.9%	0.1%	/	/
COc1ccc(C(=O)/C=C/Nc2ccc(S(=O)(=O)Nc3cccc(C(C)=O)c3)cc2)cc1	?	?	?	8.8%	?	-21.1
Cn1cc([N+](=O)[O-])c(C(=O)Nc2ccn(Cc3c(F)c(F)cc(F)c3F)n2)n1	10µM*	4.8%	/	3.9%	-10.7%	?
O=C(Nc1sc2c(c1C(=O)N1CCOCC1)CCCCC2)c1cccnc1	-26.4%	22.4µM*	-10.8%	6.4%	/	/
CCOC(=O)N1CCC(N2CCCC(CO)(Cc3ccccc3C)C2)CC1 (stereo not drawn)	3.9%[10 µM]	-2.6%	6.6%[9.22 µM]	103.7%	/	/
COc1ccc(C)cc1NC(=O)CN1CCN(S(=O)(=O)c2ccc(C(C)C)cc2)CC1	5.2%[10 µM]	5.01µM*	3.0%	-1.2%	-13.1%	?
COc1ccc(Nc2cnn(-c3nc4ccccc4s3)c(=O)c2Cl)cc1	8.8%[10 µM]	8.91µM*	?	-5.5%	-24.4%	37.9
C=CCOC(=O)C1=C(C)NC(SCC(=O)N(CC)CC)=C(C#N)C1c1ccco1 (stereo not drawn)	7.5%[1.9 µM]	?	29.4%	-2.6%	17.8µM*	15.8
CCn1c(SCC(=O)Nc2ccc(Cl)cc2)nc2nc3c(cc2c1=O)CCCC3	13.7%[10 µM]	?	3.4%	6.6%	-10.0%	26.1
CCCC(=O)NC(=S)Nc1sc2c(c1C(N)=O)CCC2	/	8.91µM*	-13.4%	-9.2%	25.1µM*	-11.0
COc1ccc(S(=O)(=O)N2CCCCC2)cc1NS(=O)(=O)c1ccccc1F	-7.1%	?	6.4%	6.5%	/	/
CC(C)n1c(O)c(N=NC(=O)c2ccccc2NS(=O)(=O)c2cccs2)c2ccccc21	7.8%[10 µM]	-11.1%	?	-11.6%	-8.9%	-15.8
C[C@@H](SCc1ccccc1)C(=O)O	1.7%[10 µM]	4.2%[13.5 µM]	/	-0.5%[14.2 µM]	-4.6%	/
CC1(C)CC(=O)C(C2(O)C(=O)N(Cc3ccccc3)c3ccccc32)CO1 (stereo not drawn)	-59.2%[10 µM]	0.0316µM*	7.0%	0.9%	-7.2%	49.6
N#CC1=C(SCC(=O)c2ccccc2)NC2=C(C(=O)CCC2)C1c1ccco1 (stereo not drawn)	-111.4%	8.91µM*	11.2µM*	68.0%	?	-89.4*
Cc1cc(C)c(C#N)c(OCC(=O)c2ccccc2)n1	25.3%	6.31µM*	-32.7%	-7.4%	22.4µM*	?
Cc1ccc(N2C(=O)C3C4C=CC(CNC(=S)Nc5ccc(F)cc5)(O4)C3C2=O)cc1 (stereo not drawn)	13.2%[10 µM]	0.398µM*	15.6%	-25.9%	17.8µM*	-80.2*
